Screening results deposited in PubChem by National Center for Advancing Translational Sciences (NCATS).
SARS PLP yeast – inhibitors of SARS-CoV papain-like protease in yeast | S. cerevisiae expressing SARS-CoV PLpro, growth rescue | Potency, µM (series often up to 32.9 µM), most hits filed as activators | 0.19% of 330,000 active; calls by dose curve; note: nearly all actives have a fitted effect of over 55% in size
AmpC inh detg – inhibitors of E. coli AmpC beta-lactamase with detergent; AmpC hydrolysis of nitrocefin, absorbance 480 nm, 0.01% Triton; 0.041% of 370,000 active; Potency, µM (top dose mostly 114 µM), usual class: inhibitors; P00811; note: nearly all actives have a fitted effect of over 25% in size
Target sequence (P00811 whole entry, looked up): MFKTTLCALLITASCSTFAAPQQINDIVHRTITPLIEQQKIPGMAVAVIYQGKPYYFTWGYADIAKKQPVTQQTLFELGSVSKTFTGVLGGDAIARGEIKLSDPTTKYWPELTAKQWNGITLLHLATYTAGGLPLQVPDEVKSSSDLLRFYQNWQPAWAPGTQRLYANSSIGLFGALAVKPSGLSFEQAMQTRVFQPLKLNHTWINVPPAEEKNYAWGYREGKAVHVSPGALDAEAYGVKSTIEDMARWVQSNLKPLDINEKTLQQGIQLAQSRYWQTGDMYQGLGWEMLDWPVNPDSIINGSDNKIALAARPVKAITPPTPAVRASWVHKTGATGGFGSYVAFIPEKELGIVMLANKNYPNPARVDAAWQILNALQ
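AmpC (5.3 nM in the dispensed reagent) in 20 mM phosphate pH 7.0 with 0.01% (detergent screen) or 0.0001% Triton X-100 was preincubated with compounds for 15 min at room temperature. Nitrocefin was then added from an 800 uM solution, and hydrolysis was followed at 480 nm.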
AmpC inh no detg – inhibitors of E. coli AmpC beta-lactamase without detergent; AmpC nitrocefin hydrolysis, absorbance 480 nm, 0.0001% Triton; Potency, µM (series often up to 57.1 µM), hits mostly inhibitors; 0.52% of 330,000 active; P00811; AID 485341; note: nearly all actives have a fitted effect of over 20% in size
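AmpC (5.3 nM in the dispensed reagent) in 20 mM phosphate pH 7.0 with 0.01% (detergent screen) or 0.0001% Triton X-100 was preincubated with compounds for 15 min at room temperature. Nitrocefin was then added from an 800 uM solution, and hydrolysis was followed at 480 nm.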
AMA1-RON2 inh – AMA1-RON2 (P. falciparum) interaction inhibition; AlphaScreen AMA1-biotinylated RON2 peptide binding; Potency, µM (doses to about 58.2 µM), most hits filed as inhibitors; 0.2% of 360,000 active; note: nearly all actives have a fitted effect of over 45% in size
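AMA1 (3D7) with his tag at 25 nM final met compounds first, then biotinylated RON2 peptide at 25 nM; detection used donor plus acceptor beads, 10 µg/mL apiece, read by AlphaScreen after 30 min at room temperature.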
CHX counter – affects cycloheximide protein synthesis inhibition readout, counter-screen | cell reporter, cycloheximide protein synthesis inhibition counterscreen | max response, % | 12% of 300,000 active; in the data active = max response mostly above about 13%, no sharp cut-off; inactive = mostly below about 14%; note: read at 38.3 µM for the half of the compounds with a filed dose
Shiga toxin inh – blocks Shiga toxin action in Vero cells; 9.2% of 290,000 active; Vero cells, Shiga toxin protein synthesis inhibition reporter; inhibition, % at 38.7 µM; in the data active = inhibition mostly above about 28%, no sharp cut-off; inactive = mostly below about 43%
Hits are given with their value; - = inactive; ? = inconclusive; . = no result given; [ ] = another dose, or the depositor's remark. Only a selection was taken, and hits are over-represented in it overall. Unless noted, calls come from the whole dose curve; as a rule, active = well fitted curve in the direction sought with a large enough effect; inconclusive = small, poorly fitted or top-dose-only effect, or another doubt; inactive = no such curve, though single readings can be large; an effect the other way counts as inactive or inconclusive.

SMILES	SARS PLP yeast	AmpC inh detg	AmpC inh no detg	AMA1-RON2 inh	CHX counter	Shiga toxin inh
O=C(c1cc2cc3ccc(Cl)cc3nc2o1)N1CCCCCC1	-	-	-	-	21	79
O=C(OCC(=O)c1c[nH]c2ccccc12)c1ccc([N+](=O)[O-])s1	-	-	-[2.29 µM]	-	24	-
COC(=O)[C@@H]1CC[C@@](C)(c2ccc(OC)cc2)C1(C)C	-	?	-	-	.	.
CC(C)(C)c1ccc(C(=O)N2CCN(CCNC(=O)C(=O)NCc3ccccc3)CC2)cc1	-	-	-	-	-	-
CCCC(=O)c1c[nH]c(C(=O)NCCc2ccccn2)c1	-	?	-	-	15.8	-
CN1CCN(C(=O)Nc2ccccc2)CC1	-	-	-	-	-	-
O=C(Nc1ccc(NC(=O)c2ccccc2Cl)nc1)c1ccco1	-	-	-	-	16.8	69.0
CCN(Cc1ccccc1)c1cc2c(c3c1ccn3C)C1CCC2C1 (stereo not given)	.	.	.	20µM	.	.
CC(=NNc1ccc([N+](=O)[O-])cn1)c1ccccc1	.	.	.	-	.	.
COc1cc(C(O)c2nc(-c3ccc(N(C)C)cc3)cs2)ccc1F (stereo not given)	.	.	.	20µM	.	.
Cc1ccc(OCC(=O)Nc2cc(-c3nn4c(C)nnc4s3)ccc2C)cc1	-	-	-	-	-	-
COc1ccc(C(=O)NCCS(=O)(=O)NCCc2ccccc2)cc1	-	-	-	-	.	.
COc1ccccc1-c1cnc(C(O)c2ccc(F)c(C)c2)[nH]1 (stereo not given)	.	.	.	-	.	.
O=c1[nH]cnc2scc(C3COc4ccccc4O3)c12 (stereo not given)	-	?	-	-	13.8	-
COc1ccc(CN(C)C[C@@H]2OCCCC[C@H](C)Oc3ccc(NC(=O)Nc4ccc(F)cc4)cc3C(=O)N([C@H](C)CO)C[C@H]2C)cc1	.	.	.	-	.	.
CC(C)Oc1ccc(C(=O)Nc2ccccc2N2CCOCC2)cc1	-	-	-	-	-	-
C/C(=N\NC1=NCCN1)c1ccc(N)c([N+](=O)[O-])c1	-	-	-	-	12	-
COc1ccc(/C=N/NC(=O)c2ccc(-n3cnnn3)cc2)cc1	-	-	-	-	.	.
Oc1ccc(/C=N/Nc2cccc(Cl)n2)c(O)c1	-	?	-	-	42	47
C=CCN(CC=C)C(=S)NC(=O)/C=C/c1ccc(C)cc1	?	-	-	-	-	-
CC(OC(=O)c1cccnc1)C(=O)Nc1ccc2c(c1)OCO2 (stereo not given)	-	-	-	-	-	-
O=C(Nc1cccc(F)c1)c1ccc(Br)o1	-	-	-	-	60	77
CCC(Oc1ccccc1)C(=O)Nc1nc2ccccc2[nH]1 (stereo not given)	-	-	-	-	21	-
Cc1ccc2c(c1)CCCN2C(=O)CSc1ccccc1	-	-	-	-	11.5	-
CCCOc1ccc(-c2nc(OC)c3ccccc3n2)cc1	-	-	-	-	34.8	112.3
SMILES	SARS PLP yeast	AmpC inh detg	AmpC inh no detg	AMA1-RON2 inh	CHX counter	Shiga toxin inh
COc1ccc(NC(=O)CC(NCc2ccccn2)C(=O)O)cc1 (stereo not given)	-	-	-	-	-	-
N=C1S/C(=C\c2cn[nH]c2-c2ccc(F)cc2)C(=O)N1c1ccccc1F	-	-	-	-	20	-
O=C(O)c1ccccc1C(=O)NNc1ccc(F)cc1F	-	-	-	-	-	-
O=C(Cc1cccs1)Nc1ccc(F)cc1	-	-	-	-	10.0	-
CN(C)c1ccc(C(=O)OCC(=O)c2ccc[nH]2)cc1	-	.	-	-	.	.
COC(c1ccccc1)c1nnc(CCC(=O)N(C)CCOc2ccccc2)o1 (stereo not given)	-	-	-	-	27.7	59.5
COc1cc(/C=C/C(=O)Nc2nc3ccc(S(=O)(=O)N(C)C)cc3s2)cc(OC)c1OC	-	?	-	-	-	-
CCOC(=O)CNC(=O)Nc1cc(C(C)(C)C)nn1-c1ccccc1	-	-	-	-	37	-
COc1ccc(S(=O)(=O)N(Cc2ccccc2)c2ccccc2C(=O)O)cc1	-	-	-	-	-	.
COc1cccc(Cn2c(=O)c3[nH]cnc3n(-c3ccccc3C)c2=O)c1	?	-	-	-	-	-
CCn1cc2nc(SCC(=O)Nc3ccc(OC)c(OC)c3)n(Cc3ccc(Cl)cc3)c(=O)c2n1	.	-	.	.	.	.
O=C(c1ccc(COc2ccccc2Cl)o1)N1CCCC1	-	-	-	-	16	-
O=C(Nc1ccc(CN2CCOCC2)cc1)c1ccc(Br)cc1	-	-	-	-	17	-
Cc1cccc(-c2cc(C(=O)N/N=C/c3cccnc3)c3ccccc3n2)c1	.	.	.	-	.	.
CC(C)C/C(O)=C/c1nc2cc(Cl)ccc2oc1=O	-	-	-	-	-	-
CN1C(=O)c2ccc(NC(=O)c3c(C(=O)O)cccc3[N+](=O)[O-])cc2C1=O	-	-	-	-	-	-
CCCCCc1cc(=O)oc2c(C(CCN3CCCC3)c3ccc4c(c3)OCO4)c(OC)cc(OC)c12 (stereo not given)	.	.	.	.	-	-
O=C(O)c1ccc(CNS(=O)(=O)c2ccc3ccccc3c2)cc1	-	-	-	-	-	54.7
Brc1cccc(Nc2nc(-c3cccnc3)cs2)c1	-	-	-	-	25.3	.
CC(=O)N1CCc2cc(C(=O)CN3CCN(c4ccccc4F)CC3)ccc21	-	?	-	-	21	59
COC(=O)c1ccc(NCN2C(=O)C3C4CCC(C4)C3C2=O)cc1 (stereo not given)	-	-	-	-	-	-
COc1ccc(-c2ccc(C#N)c(OC)n2)cc1	-	-	-	-	-	-
COc1c(-c2ccc(O)cc2)oc2cc(O)cc(O)c2c1=O	-	-	-	-	-	-
Cc1sc2nc3n(c(=O)c2c1C)Cc1ccccc1-3	-	-	-	.	34	77
Cc1cc(SCC(=O)OC/C(O)=C(\C#N)c2nc3ccccc3[nH]2)c(C)cc1Br	-	-	10µM	-	-	-
SMILES	SARS PLP yeast	AmpC inh detg	AmpC inh no detg	AMA1-RON2 inh	CHX counter	Shiga toxin inh
NNC(=O)c1ccc(OCC2CC(c3ccc(Cl)cc3)=NO2)cc1 (stereo not given)	-	-	-	-	22	40
COc1ccc(CCCN2CCC(CN3C(=S)NC[C@@H]3Cc3ccccc3)CC2)cc1OC	.	.	.	-	.	.
Cc1ccc(Nc2ccc(-n3ccnc3)nn2)cc1C	-	?	-	-	22	-
COc1cccc(OCc2nc3ccccc3n2CCOc2cccc(C)c2)c1	.	-	.	.	.	.
CS(=O)(=O)c1ccc2nc(NC(=O)CN3C(=O)C4CC=CCC4C3=O)sc2c1 (stereo not given)	-	-	-	-	-	-
NS(=O)(=O)c1ccc2nc(NC(=O)Nc3ccccc3F)sc2c1	-	-	-	-	49.6	104.6
Cc1cccc(-n2c(SCC(=O)NC3CCCC3)nnc2-c2ccoc2C)c1	-	?	-	-	-	-
